Laboratory results reported in PubChem BioAssay (NCI).
About 83,000 compounds went through this panel and 20% of them were active in at least one assay; those are over-represented in the sample as a whole.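 96-well plates, one dose, 48 hours. Percent growth reported; active if below 10.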 A number with no mark means an inactive call. Calls of active or inactive are those of the source.

How the values were obtained:
Test in all cases: NCI-60 one-dose screen, 48 h (100 = growth as untreated, 0 = no growth, -100 = all killed)
Conditions in all cases: 10 µM unless noted
HCT-15 colon = tested on: HCT-15 colon
HT29 colon = tested on: HT29 colon
SNB-75 CNS = tested on: SNB-75 CNS
SNB-19 CNS = tested on: SNB-19 CNS
U251 CNS = tested on: U251 CNS
PC-3 prostate = tested on: PC-3 prostate
SK-MEL-5 melanoma = tested on: SK-MEL-5 melanoma
UACC-62 melanoma = tested on: UACC-62 melanoma
LOX IMVI melanoma = tested on: LOX IMVI melanoma
SK-MEL-28 melanoma = tested on: SK-MEL-28 melanoma
SK-MEL-2 melanoma = tested on: SK-MEL-2 melanoma
EKVX NSCLC = tested on: EKVX NSCLC
SN12C renal = tested on: SN12C renal
UO-31 renal = tested on: UO-31 renal
TK-10 renal = tested on: TK-10 renal
ACHN renal = tested on: ACHN renal
CAKI-1 renal = tested on: CAKI-1 renal
A498 renal = tested on: A498 renal
CCRF-CEM leukemia = tested on: CCRF-CEM leukemia
MOLT-4 leukemia = tested on: MOLT-4 leukemia

Compound	growth (HCT-15 colon)	growth (HT29 colon)	growth (SNB-75 CNS)	growth (SNB-19 CNS)	growth (U251 CNS)	growth (PC-3 prostate)	growth (SK-MEL-5 melanoma)	growth (UACC-62 melanoma)	growth (LOX IMVI melanoma)	growth (SK-MEL-28 melanoma)	growth (SK-MEL-2 melanoma)	growth (EKVX NSCLC)	growth (SN12C renal)	growth (UO-31 renal)	growth (TK-10 renal)	growth (ACHN renal)	growth (CAKI-1 renal)	growth (A498 renal)	growth (CCRF-CEM leukemia)	growth (MOLT-4 leukemia)
COc1ccc(N=Nc2c(N)nn3c(-c4ccc(OC)c(OC)c4)ccnc23)cc1	91.7%	68.5%	82.3%	74.1%	69.3%	87.5%	77.4%	64.3%	86.1%	86.4%	103%	103%	88.5%	108%	88.6%	77.4%	-60.2% (active)	95.7%	86.9%	100%
COc1cc2cc(C(=O)N3C[C@@H](CCl)c4c3cc(OC(=O)N(CCC(=O)N3CCN(C)CC3)[C@H]3CCSSC3)c3ccccc43)[nH]c2c(OC)c1OC	-52.1% (active)	-49.4% (active)	-68.7% (active)	-7.02% (active)	-68% (active)	-4.51% (active)	-86.3% (active)	-91.8% (active)	-99.5% (active)	-94.1% (active)	-85% (active)	-67.7% (active)	-10.3% (active)	-26.9% (active)	8.66% (active)	-6.81% (active)	13.7%	-19.6% (active)	32%	-9.57% (active)
CC1=C(C(=O)OC(C)C)C(c2ccc(O)cc2)NC(=O)N1 (stereo not given)	105%	107%	115%	95%	103%	92.1%	107%	95.4%	98%	112%	96.5%	96.1%	106%	92.2%	90.2%	106%	95.3%	113%	93.9%	97.8%
CC[C@]12C=CCN3CC[C@@]4(c5ccc(OC)cc5N(C)[C@H]4[C@@](O)(C(=O)OC)[C@@H]1OC(=O)CCC[P+](c1ccc(OC)cc1)(c1ccc(OC)cc1)c1ccc(OC)cc1)[C@@H]32	-86.3% (active)	-84.3% (active)	-34% (active)	-96.7% (active)	-93.7% (active)	-78.8% (active)	-99.6% (active)	-97.1% (active)	-96.4% (active)	-96.3% (active)	-90.6% (active)	-85% (active)	-93.4% (active)	-56.8% (active)	-90.7% (active)	-95.8% (active)	-93.4% (active)	-83.2% (active)	-71.2% (active)	-36.7% (active)
O=C(c1ccc(Cl)cc1)C1[C@H](c2ccccc2Cl)[C@@H](c2ccccc2)NC12C(=O)Nc1ccc(Cl)cc12 (stereo not given in full)	-81% (active)	-81.6% (active)	-16.4% (active)	-28.4% (active)	-73.3% (active)	-24.8% (active)	-98.1% (active)	-59.9% (active)	-100% (active)	-80.1% (active)	-87.1% (active)	-23.5% (active)	-90.4% (active)	-51.2% (active)	-0.422% (active)	-26.1% (active)	-20.2% (active)	-40.7% (active)	-6.99% (active)	-29.4% (active)
COc1sc(/C=N/NC(=O)c2[nH]c3ccc(Br)cc3c2-c2ccccc2)cc1Cl	-26.2% (active)	-52.8% (active)	42%	-46% (active)	-40.7% (active)	4.59% (active)	-91.1% (active)	-30.6% (active)	-91.7% (active)	-33.1% (active)	-9.93% (active)	-12.3% (active)	-26.6% (active)	-5.09% (active)	9.67% (active)	-67.9% (active)	-46.4% (active)	9.37% (active)	9.12% (active)	-3.08% (active)
O=C(O)CC1S/C(=N/N=C/c2nc3ccccc3s2)NC1=O (stereo not given)	76.5%	114%	96.9%	96.3%	89.8%	103%	96.9%	114%	100%	117%	116%	54.7%	101%	52.7%	104%	78.3%	77.3%	155%	93%	95.2%
COc1ccc2[nH]cc(-c3cc(N)n4nc(-c5c[nH]c6ccccc56)cc4n3)c2c1	-79.2% (active)	-63.8% (active)	82.1%	13.9%	-68.2% (active)	10.9%	-93.2% (active)	-81% (active)	-85.8% (active)	-99% (active)	-63.7% (active)	10.9%	49.1%	-74.9% (active)	-1.71% (active)	8.14% (active)	-59.5% (active)	-0.442% (active)	-20% (active)	-7.46% (active)
CN(C)c1nc(NCCNS(=O)(=O)c2ccc(C(=O)/C=C/c3ccccc3)cc2)nc(N2CCOCC2)n1	-45.3% (active)	3.67% (active)	73.2%	77%	44%	59.6%	83.5%	72.8%	-63.1% (active)	88%	97.6%	77.6%	79.8%	70.9%	108%	87%	68.5%	77.2%	55.1%	13.9%
CCOC(=O)c1ccc(NC(=S)NC(=O)c2ccc(NC(=O)C(C)C)cc2OC)cc1	23.6%	68.2%	51.1%	57.7%	63.4%	18%	-69% (active)	30.2%	45.6%	50.8%	48.5%	36.1%	73.8%	51.7%	85.7%	64.6%	53.7%	86.7%	9.79% (active)	-60.3% (active)
O=C(CSc1nnc(-c2ccc(-c3nc4ccccc4[nH]3)cc2)o1)Nc1ccc(Br)cc1	17.5%	22.6%	63.3%	-46.2% (active)	-81.6% (active)	12.4%	21.6%	30.5%	-85.5% (active)	-63.6% (active)	41.4%	27.1%	21.9%	63.2%	56.7%	-60.9% (active)	25.2%	109%	23%	4.27% (active)
CC1=C(C(=O)OCc2ccccc2)C(c2cccc3ccccc23)n2c(nc3ccccc32)N1 (stereo not given)	21.7%	3.87% (active)	-15.1% (active)	40.9%	24.9%	22.8%	3.71% (active)	17.3%	36.1%	50.5%	18%	41.9%	30.6%	34.2%	66.6%	41.1%	30.5%	62.6%	25.8%	32.3%
O=C1Nc2ccc(F)cc2/C1=C/C(=O)c1cc2ccccc2oc1=O	62.7%	115%	91.1%	100%	104%	93.7%	102%	82.2%	80.4%	117%	102%	90.3%	104%	62.1%	161%	62.5%	88.8%	128%	39.6%	65%
CCCCCCCCc1ccc(C(=O)Nc2ccc(C)c(OP(=O)(O)O)c2)cc1	95.5%	106%	89.8%	91%	92%	91.3%	103%	90.6%	92.9%	116%	109%	101%	95.1%	62.4%	107%	103%	102%	107%	42.9%	78.3%
O=C(Cc1c(-c2ccccc2[N+](=O)[O-])n(-c2ncnc3c2c(-c2ccccc2)c(-c2ccccc2)n3Cc2ccccc2)[nH]c1=O)c1ccc(Cl)c(Cl)c1	46.9%	18.4%	14%	16.8%	28.1%	8.7% (active)	-45.3% (active)	-9.59% (active)	14.9%	27.8%	-22.4% (active)	14.6%	12.6%	41.7%	38.5%	25.4%	9.03% (active)	56.1%	13.2%	24.1%
